“And” between values parts separate entries of the source, which are not always exact repeats. Equal entries are not always repeated. Inconclusive results are not listed. A structure can be active in one record and inactive in another. The source made the active and inactive calls. How the source made its calls, unless noted: active means hit-call score of the fitted dose curve at least 0.9, where 1 is the maximum; inactive means score below 0.9.
Experiments:
[1] = IUF_NPC2c_oligodendrocyte_migration_120hr: Leibniz Research Institute for Environmental Medicine (IUF) 120-hour Neural Progenitor Cell Migration Assay for Oligodendrocyte Migration (NPC2c) (AID 2284297)
Summary of the method: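 Read-out is the mean distance of O4-positive oligodendrocytes from the sphere core edge at 120 h, normalized to radial glia migration and fitted in the gain direction against DMSO. Spheres of primary human neural progenitors differentiated on laminin under continuous compound exposure.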

[2] = IUF_NPC2a_radial_glia_migration_120hr: Leibniz Research Institute for Environmental Medicine (IUF) 120-hour Neural Progenitor Cell Migration Assay for Radial Glia Migration (NPC2a) (AID 2284298)
Summary of the method: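 Readout: distance in um from sphere core edge to migration-area edge, derived from Hoechst nuclei density with a threshold-defined polynomial boundary. Spheres: hNPC, GW 16-19, 0.3 mm, on PDL/laminin; exposure 5 days; DMSO is baseline.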

[3] = IUF_NPC2a_radial_glia_migration_72hr: Leibniz Research Institute for Environmental Medicine (IUF) 72-hour Neural Progenitor Cell Migration Assay for Radial Glia Migration (NPC2a) (AID 2284299)
Summary of the method: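 Human fetal cortex (GW 16-19) neural progenitor spheres, 0.3 mm, plated on poly-D-lysine/laminin in N2 differentiation medium with compound from day 0. Radial glia migration distance (um, sphere core edge to migration edge) measured manually in four directions on 72 h brightfield images; well mean used.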

[4] = IUF_NPC3_neuronal_differentiation_120hr: Leibniz Research Institute for Environmental Medicine (IUF) 120-hour Neuronal Differentiation Assay (NPC3) (AID 2284301)
Summary of the method: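 Single 0.3 mm neurospheres from human fetal cortex were plated in differentiation medium containing test compound. Medium was half-replaced on day 3. After 120 h cells were fixed, immunostained and imaged, and neuronal fraction was scored against DMSO control.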

[5] = IUF_NPC4_neurite_length_120hr: Leibniz Research Institute for Environmental Medicine (IUF) 120-hour Neuronal Morphology Assay for Neurite Length (NPC4) (AID 2284302)
Summary of the method: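 Read-out is mean neurite length in µm of TUBB3-positive neurons, skeletonized from high-content fluorescence images after 120 h. Single 0.3 mm primary human neural progenitor spheres differentiated on poly-D-lysine/laminin under continuous compound exposure; DMSO was baseline.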

[6] = IUF_NPC5_oligodendrocyte_differentiation_120hr: Leibniz Research Institute for Environmental Medicine (IUF) 120-hour Oligodendrocyte Differentiation Assay (NPC5) (AID 2284304; active means hit-call score of the fitted dose curve at least 0.9, where 1 is the maximum;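 further: primary human fetal neural progenitor spheres plated to migrate and differentiate; share of O4-positive cells among Hoechst nuclei found by CNN image analysis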)
Summary of the method: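 Oligodendrocyte differentiation was scored after 120 h as the O4-positive share of Hoechst-stained nuclei across the neurosphere migration area, using a trained convolutional neural network on high-content fluorescence images. Human fetal neural progenitor spheres were dosed from day 0, normalised to DMSO.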

[7] = IUF_NPC4_neurite_area_120hr: Leibniz Research Institute for Environmental Medicine (IUF) 120-hour Neuronal Morphology Assay for Neurite Area (NPC4) (AID 2284305; active means hit-call score of the fitted dose curve at least 0.9, where 1 is the maximum)
Summary of the method: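 Neurite area is read out as the mean pixel area, excluding nuclei, of skeletonized TUBB3-positive neurons imaged after 120 h. Primary human neural progenitor spheres differentiated on poly-D-lysine/laminin with compound present from day 0. Activity was referenced to DMSO controls.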

[8] = IUF_NPC2-5_cytotoxicity_72hr: Cytotoxicity Assessment at 72 hours in the Leibniz Research Institute for Environmental Medicine (IUF) Neural Progenitor Cell Migration and Differentiation Assay for Cytotoxicity (NPC2-5) (AID 2284306; active means hit-call score of the fitted dose curve at least 0.9, where 1 is the maximum;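 further: LDH release into supernatant measured by resorufin fluorescence marking membrane damage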)
Summary of the method: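 Membrane integrity loss was scored from fluorescence (RFU) of resorufin generated by LDH in culture supernatant, 72 h after dosing. Differentiating human progenitor spheres received seven serial compound concentrations alongside a solvent control.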

[9] = IUF_NPC2-5_cytotoxicity_120hr: Cytotoxicity Assessment at 120 hours in the Leibniz Research Institute for Environmental Medicine (IUF) Neural Progenitor Cell Migration and Differentiation Assay (NPC2-5) (AID 2284307; active means hit-call score of the fitted dose curve at least 0.9, where 1 is the maximum;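 on AC50: LDH released into supernatant as membrane damage marker via resorufin fluorescence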)
Summary of the method: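 Sphere plating starts differentiation and exposure together at day 0. Compound solution is half-replaced on day 3. At 120 h, medium supernatant is taken for an LDH membrane-integrity read based on resazurin reduction to resorufin fluorescence.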

[10] = IUF_NPC2-5_cell_number_120hr: Cell Number Assessment at 120 hours in the Leibniz Research Institute for Environmental Medicine (IUF) Neural Progenitor Cell Migration and Differentiation Assay (NPC2-5) (AID 2284308);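 further: count of Hoechst-stained nuclei in migration zone around plated human neural progenitor spheres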
Summary of the method: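 hNPC spheres, one per well, PDL/laminin, N2 medium, 37C, 5% CO2. Dosing day 0 → half-medium change with fresh compound day 3 → fix 120 h. Readout: Hoechst+ nuclei count, migration area; 7 concentrations plus solvent control.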

[11] = IUF_NPC2-5_viability_120hr: Viability Assessment at 120 hours in the Leibniz Research Institute for Environmental Medicine (IUF) Neural Progenitor Cell Migration and Differentiation Assay (NPC2-5) (AID 2284312)
Summary of the method: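 Alamar blue resorufin fluorescence read after 5 days of differentiation, with compound present from day 0 and replenished at day 3. Primary hNPC spheres on laminin-coated plates, 37C; seven concentrations plus solvent control, fitted against DMSO.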

[12] = VALA_TUBHUV_Agonist_CellCount: Viability Assessment in the VALA Sciences human Umbilical Vein Endothelial Tubule Formation (TUBHUV) Agonism Assay (AID 2284309; active means hit-call score of the fitted dose curve at least 0.9, where 1 is the maximum)
Summary of the method: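 HUVEC co-cultured 1:3 with HDF for 3 days in 10 ng/ml VEGF, then compounds added in VEGF medium for a further 3 days (72 h). Nuclear-stain/CD31 imaging cell count. Positive-direction fit versus 0.1% DMSO vehicle.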

[13] = VALA_TUBHUV_Antagonist_CellCount: Viability Assessment in the VALA Sciences human Umbilical Vein Endothelial Tubule Formation (TUBHUV) Antagonism Assay (AID 2284310; active means hit-call score of the fitted dose curve at least 0.9, where 1 is the maximum)
Summary of the method: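 HUVEC co-cultured with HDF (1:3) 3 days in 10 ng/ml VEGF, then 3 days with compounds in VEGF medium. Fixed, nuclear stain and CD31 immunofluorescence, imaged; cell counts fitted versus 0.1% DMSO, loss of signal read as lower viability.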

[14] = BSK_IMphg_SRB: Viability Assessment in the BioMAP Diversity Plus: IMphg Assay (AID 2284292); details: primary human endothelial cells with macrophages;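 further: measured one day after compound addition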
Summary of the method: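 Human venular endothelial cells with macrophages, 24 h after chemical dosing; total protein by 0.1% SRB staining after 10% TCA fixation, read at 560 nm. Positive-direction fitting versus DMSO baseline.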

[15] = read-out: Macrophage colony-stimulating factor (MCSF), CSF1 (gene 1435); assay: BSK_IMphg_MCSF: BioMAP Diversity Plus: IMphg Assay for Macrophage colony-stimulating factor (MCSF) Biomarker Activity (AID 2284293); details: primary human endothelial cells with macrophages
Summary of the method: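 Co-culture of human venular endothelial cells and macrophages, 24 hours of chemical exposure. M-CSF quantified by ELISA, with parallel SRB total-protein staining for cytotoxicity; activity fitted relative to DMSO.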

[16] = read-out: Interleukin-10 (IL10), IL10 (gene 3586); assay: BSK_IMphg_IL10: BioMAP Diversity Plus: IMphg Assay for Interleukin-10 (IL10) Biomarker Activity (AID 2284294); details: primary human endothelial cells with macrophages
Summary of the method: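 Human venular endothelial cells cocultured with macrophages, dosed 24 h; IL-10 measured by ELISA, activity relative to DMSO. Cytotoxicity assessed in parallel cultures by sulforhodamine B total-protein staining.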

[17] = BSK_IMphg_SRB.Mphg: Macrophage Viability Assessment in the BioMAP Diversity Plus: IMphg Assay (AID 2284295); details: primary human endothelial cells with macrophages
Summary of the method: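 Venular endothelial cells co-cultured with macrophages, read 24 h after dosing. Total protein measured by 0.1% SRB staining after 10% TCA fixation, absorbance at 560 nm. Fitted in positive direction against DMSO baseline.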

[18] = read-out: Thrombomodulin, THBD (gene 7056); assay: BSK_LPS_Thrombomodulin: BioMAP Diversity Plus: LPS Assay for Thrombomodulin Biomarker Activity (AID 2284296); details: primary human HUVEC with PBMC
Summary of the method: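 Human umbilical vein endothelial cells co-cultured with PBMC and stimulated with LPS; cell-surface thrombomodulin measured by ELISA 24 hours after compound. Gain or loss versus DMSO; cytotoxicity checked by SRB staining in parallel cultures.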

CD69, CD69 (gene 969) = assay: BSK_LPS_CD69: BioMAP Diversity Plus: LPS Assay for CD69 Biomarker Activity (AID 2284303); details: primary human HUVEC with PBMC
Summary of the method: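 Human umbilical vein endothelial cells co-cultured with PBMC under LPS stimulation, chemical exposure 24 h; cell-surface CD69 measured by ELISA and fitted in the positive direction versus DMSO.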

[19] = VALA_TUBIPS_Agonist_TubuleLength: VALA Sciences human iPS-derived Endothelial Tubule Formation (TUBIPS) Agonism Assay (AID 2284311; active means hit-call score of the fitted dose curve at least 0.9, where 1 is the maximum)
Summary of the method: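 Human iPS-derived endothelial cells were exposed to compound for 72 h. Tubule formation was imaged by high-content fluorescence and scored as gain of signal relative to DMSO vehicle (agonist mode).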

Measured: AC50

CC1(C)C(C=C(Cl)Cl)C1C(=O)OC(C#N)c1ccc(F)c(Oc2ccccc2)c1 (configuration not stated)
active: [6] 0.227 µM
inactive: [1] | [2] | [3] | [4] | [5] | [7] | [8] | [9] | [10] | [11]

Oc1cc(Cl)ccc1Oc1ccc(Cl)cc1Cl
inactive: [12] | [13]

O=[N+]([O-])/N=C1\NCCN1Cc1ccc(Cl)nc1
inactive: [1] | [2] | [3] | [4] | [5] | [6] | [7] | [8] | [9] | [10] | [11]

O=S(=O)(O)C(F)(F)C(F)(F)C(F)(F)C(F)(F)C(F)(F)C(F)(F)C(F)(F)C(F)(F)F
inactive: [14] | [15] | [17] | [18] | [1] | [3] | [4] | [5] | CD69, CD69 (gene 969) | [6] | [9] | [10] | [12] | [19] | [11]
active: [16] 45.3 µM [middle of 4 runs] | [2] 79.3 µM and 16 µM | [3] 68.6 µM | [4] 2.09 µM | [5] 0.362 µM | [8] 79.3 µM | [9] 62.4 µM | [10] 73 µM

CCC(C)(C)C(=O)OC1=C(c2ccc(Cl)cc2Cl)C(=O)OC12CCCCC2
inactive: [1] | [2] | [3] | [4] | [5] | [7] | [8] | [9] | [10] | [11]

O=C(O)C(F)(F)C(F)(F)C(F)(F)C(F)(F)C(F)(F)C(F)(F)C(F)(F)F
inactive: [14] | [15] | [16] | [17] | [18] | [1] | [2] | [3] | [4] | [5] | CD69, CD69 (gene 969) | [6] | [7] | [8] | [9] | [10] | [11]
active: [16] 30 µM | [18] 0.609 µM | CD69, CD69 (gene 969) 220 nM and 30 µM

Source: PubChem BioAssay (EPA / NIEHS)
